Experimental data: ChEMBL document CHEMBL1157539, “Thousands of chemical starting points for antimalarial lead identification” (Nature, 2010)

How the values were obtained:
Format in all cases: functional
Plasmodium falciparum [1] = assay: GSK_TCMDC: Inhibition of Plasmodium falciparum 3D7 in whole red blood cells, using parasite LDH activity as an index of growth. Test compounds present at 2uM
Plasmodium falciparum [2] = assay: GSK_TCMDC: Inhibition of Plasmodium falciparum Dd2 in whole red blood cells, using parasite LDH activity as an index of growth. Test compounds present at 2uM
HepG2 = assay: GSK_TCMDC: Percent inhibition of human HepG2 cell line. Test compounds present at 10uM.

Compound | Inhibition (Plasmodium falciparum [1]) | Inhibition (Plasmodium falciparum [2]) | Inhibition (HepG2)
Cn1nc(C(F)(F)F)c(-c2ccc(F)cc2)c1NC(=O)Nc1ccc(F)cc1 | 100% | 99% | 5%
CC(C)(C)c1ccc2[nH]c(-c3ccc(C(=O)NC4CCN(Cc5ccccc5)CC4)s3)nc2c1 | 91% | 42% | 24%
COc1ccc2oc(=O)c(C#N)c(O)c2c1 | 99% | 0% | 0%
S=C(NCCN1CCOCC1)Nc1ccccc1 | 94% | 1% | 3%
Cc1cc2c(cc1C(F)(F)F)N(C(=O)Nc1cc(OCCN(C(C)C)C(C)C)cc(C(F)(F)F)c1)CC2.Cl | 100% | 86% | 42%
Cc1cc(C)n(Cc2ccc(C(=O)NCC3CCCCC3)cc2)n1 | 95% | 1% | 0%
CN1CCC(Oc2cc(NC(=O)Nc3ccc(-c4ccncc4)c(C(F)(F)F)c3)ccc2Cl)CC1 | 100% | 92% | 30%
COc1ccc(Nc2nc(NC3CCN(C)CC3)cc(-c3ccc(OC)cc3)n2)cc1 | 100% | 51% | 62%
COc1ccc(-c2cccc(NC(=O)c3cccc(Cl)c3)c2)cc1CN1CCCC1.O=C(O)C(F)(F)F | 99% | 66% | 45%
NC(=O)C1CCN(Cc2ccc(-c3ccc(-c4nc5cc(C(F)(F)F)ccc5[nH]4)cc3)cc2)CC1.O=C(O)C(F)(F)F | 100% | 90% | 25%
CCOC(=O)CN1Cc2cc(NCc3ccc4ccc5nc(C)[nH]c(=O)c5c4c3)ccc2C1=O | 84% | 91% | 40%
CC(C)(C)CCN1CCC(CNC(=O)c2cc(-c3cccc(Cl)c3)cs2)C1.O=C(O)C(F)(F)F (configuration not stated) | 99% | 13% | 50%
COc1ccc(-c2ccc(NC(=O)c3ccc(Cl)cc3)cc2)cc1CN1CCC(O)CC1.O=C(O)C(F)(F)F | 89% | 15% | 20%
CN(Cc1ccccc1)C(=O)c1nn(CCCN2CCC(N3CCCC3)CC2)cc1-c1ccc(Cl)c(Cl)c1 | 100% | 66% | 43%
Cc1nc(C)c(C2CCC(c3ccc(Cl)cc3)CC2)c(O)c1Cl (configuration not stated) | 98% | 97% | 37%
CC(C)C(=O)NC(c1ccc(N(C)C)cc1)c1cc(Cl)c2cccnc2c1O (configuration not stated) | 87% | 64% | 61%
O=C(N[C@H]1CCN(Cc2ccc(OC3CCN(Cc4ccccc4)CC3)c(Br)c2)C1)c1ccc(Cl)c(Cl)c1.O=C(O)C(F)(F)F | 100% | 30% | 55%
COc1ccc(-c2nc(NC(=O)CSc3ccc([N+](=O)[O-])cc3)sc2C)cc1 | 100% | 100% | 0%
O=C(COc1ccc(Cl)c(Cl)c1)NCCCCCN1CCCN(C(=O)Nc2ccc(Cl)c(Cl)c2)CC1.O=C(O)C(F)(F)F | 93% | 7% | 29%
O=C(Nc1ccccc1N1CCOCC1)c1ncoc1-c1ccccc1C(F)(F)F | 89% | 60% | 0%
COc1cc(-c2nc(-c3ccccc3)c(-c3ccccc3)[nH]2)ccc1OCCN(C)C | 100% | 100% | 0%
COc1ccc(CCNc2ccnc3cc(Cl)ccc23)cc1OC.Cl | 100% | 92% | 4%
CCCCCCCCN1CCN(CCCCCCNc2c3ccccc3nc3ccccc23)CC1.Cl | 100% | 100% | 100%
CCCCCC(C)C(C)c1cc(O)c2c(c1)OC(C)(C)CC2c1cc[n+]([O-])cc1 (configuration not stated) | 96% | 7% | 0%
O=C(O)C(F)(F)F.O=c1[nH]ccc2nc(N[C@@H]3CCNC3)nc(Nc3cc(Cl)cc(Cl)c3)c12 | 100% | 99% | 99%
CN(CCCCN)Cc1ccc(-c2ccc(Cl)cc2)cc1 | 97% | 20% | 96%
Cc1ccc(Cn2cnc3cc(C(=O)Nc4ccc(-c5ccc(CN(C)C)cc5)cc4)ccc3c2=O)o1 | 82% | 12% | 43%
O=C(C=Cc1ccc(Cl)c(Cl)c1)NCCCCCN1CCC(CCNC(=O)c2cccc3ccccc23)CC1 | 85% | 0% | 17%
Cc1cc(-c2cnc(N)c(-c3ccc(N4CCN(C)CC4)nc3)c2)cc(C)c1O | 91% | 33% | 0%
